Data reported in PubChem BioAssay AID720697 (Broad Institute, 2013).
Entries with a potency or affinity are not part of this list. Inconclusive results are not listed. Calls of active or inactive are those of the source.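 Rule for the calls: active = signal loss with fitted half-maximal concentration at or below twice the top valid tested dose in every test run; inconclusive = runs disagree, flat 30 to 70% signal loss, or poor fit; inactive = all runs flat, opposite direction, or potency beyond limit.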

Assay: general mammalian cell viability loss – inhibitor set, cherry-pick, set 2, cytotoxicity control for miR-122 modulator project, dose response (AID 720697);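 note: 0% = median of neutral control wells and -100% = MG132 positive control wells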
Settings: HEK293T viability, CellTiter-Glo luminescence, 48 h; series mostly up to 26 µM; activity change, negative = cytotoxicity: at the top concentration

| Compound | activity change, negative = cytotoxicity |
| --- | --- |
| Cc1c(CC(=O)NCCCC(=O)O)c(=O)oc2cc3occ(-c4ccccc4)c3cc12 | 75.4% (inactive) |
| CN(C[C@@H]1[C@@H](c2ccccc2)[C@H](CO)N1C(=O)C1CCC1)C(=O)c1ccccn1 | 195% (inactive) |
| CN1C(=O)c2cc(NC(=O)c3cccc(F)c3)ccc2OC[C@H]2O[C@H](CC(=O)NC3CCC3)CC[C@H]21 | 1.04% (inactive) |
| CO[C@H]1CN(C)C(=O)c2cc(NC(C)=O)ccc2OC[C@@H](C)N(C(=O)CC2CC2)C[C@H]1C | 61.8% (inactive) |
| C/C=C/c1ccc([C@H]2[C@@H](CNC(=O)c3ccncc3)N(C(=O)CC)[C@H]2CO)cc1 | 132% [at 23.5 µM] (inactive) |
| C/C=C/c1ccc([C@@H]2[C@@H](CO)N[C@@H]2CN(C(=O)C2CCCC2)C(C)C)cc1 | 15.4% (inactive) |
| C/C=C/c1ccc([C@H]2[C@@H](CO)N(Cc3ccccn3)[C@@H]2CNC(=O)CC)cc1 | -24.5% [at 23.5 µM] (inactive) |
| N=c1n(CC(=O)c2ccc(Br)s2)c2ccccc2n1Cc1ccccc1 | -12.8% (inactive) |
| O=C(Nc1ccccc1)N1CCCCN2[C@@H](CO)[C@H](c3ccc(C4=CCCCC4)cc3)[C@@H]2C1 | -74% (inactive) |
| CCNC(=O)C[C@H]1CC[C@H]2[C@@H](COc3ccc(NC(=O)c4ccccc4)cc3C(=O)N2C)O1 | 118% (inactive) |
| CCOc1cc(C(=O)NC(C)COC)cc(OCC)c1OCC (stereo unspecified) | 123% (inactive) |
| CCS(=O)(=O)Nc1ccc2c(c1)C(=O)N(C)[C@@H]1CC[C@@H](CC(=O)NCCCN3CCOCC3)O[C@@H]1CO2 | 147% (inactive) |
| CNC(=O)C[C@@H]1CC[C@@H]2[C@@H](COc3ccc(NC(=O)NC(C)C)cc3C(=O)N2C)O1 | 32.5% (inactive) |
| CCOc1ccc(CCNC(=O)C2CCN(S(=O)(=O)N3CCC(C)CC3)CC2)cc1OCC | -33% (inactive) |
| COc1ccc(-c2cc(C3CCN(c4ccc(C(C)=O)cc4[N+](=O)[O-])CC3)[nH]n2)cc1 | -54.1% (inactive) |
| CCNC(=O)Nc1ccc2c(c1)C(=O)N(C)[C@H]1CC[C@@H](CC(=O)NCCOC)O[C@@H]1CO2 | 90.1% (inactive) |
| CC(C)C(=O)Nc1ccc2c(c1)C(=O)N(C)[C@@H]1CC[C@H](CC(=O)NCc3cccc(F)c3)O[C@H]1CO2 | 56.6% [at 23.5 µM] (inactive) |
| CNC(=O)C[C@H]1CC[C@H]2[C@H](COc3ccc(NC(=O)c4cccc(OC)c4)cc3C(=O)N2C)O1 | 66.9% (inactive) |
| C[C@@H]1CN([C@H](C)CO)S(=O)(=O)c2ccc(C3=CCCC3)cc2O[C@@H]1CN(C)C(=O)C1CCOCC1 | 95.3% (inactive) |
| CCCNC(=O)C[C@@H]1CC[C@H]2[C@@H](COc3ccc(NC(=O)c4ccc(C(F)(F)F)cc4)cc3C(=O)N2C)O1 | 36.1% (inactive) |
| COCC(=O)Nc1ccc2c(c1)C(=O)N(C)[C@H]1CC[C@@H](CC(=O)NCCCN(C)C)O[C@@H]1CO2 | 15.3% (inactive) |
| COc1cccc(C(=O)Nc2ccc3c(c2)C(=O)N(C)[C@@H]2CC[C@H](CC(=O)NCc4ccc(F)cc4)O[C@@H]2CO3)c1 | -15.2% (inactive) |
| CCN(C[C@@H]1N[C@@H](CO)[C@@H]1c1ccc(C2=CCCC2)cc1)C(=O)c1cccnc1 | -18.4% [at 23.5 µM] (inactive) |
| COCCN(C[C@@H]1[C@@H](c2ccccc2)[C@H](CO)N1C(=O)C1CCC1)C(C)=O | 170% (inactive) |
| CCS(=O)(=O)Nc1ccc2c(c1)C(=O)N(C)[C@@H]1CC[C@@H](CC(=O)NCCCN3CCOCC3)O[C@H]1CO2 | 143% (inactive) |
| CCCNC(=O)C[C@@H]1CC[C@@H]2[C@H](COc3ccc(NC(=O)Nc4ccccc4F)cc3C(=O)N2C)O1 | 55% (inactive) |
